# Measurements: the supplement of paper PMC9254222
# The full ranking holds about 1,100 compounds; the median of “Wnt reporter firefly/Renilla luciferase ratio relative to plate median” is about 1.1, and the highest 2% start at about 1.6. This is one part of a sample in which the highest values are shown more often than they occur.
# Test system: HEK293T (UBE3A T485A transfected, BAR Wnt reporter)
# Test: Wnt reporter firefly/Renilla luciferase ratio relative to plate median (fold (linear ratio)); higher = more Wnt/beta-catenin reporter activation
# Conditions: 24 h
# Outline: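 Chemicals were robotically dosed at 0.01–100 uM for 24 h onto HEK293T cells, starting four hours after transfection with a BAR firefly luciferase Wnt reporter, TK-Renilla and an expression plasmid. The cells had been plated at 4500 cells/well in DMEM with 10% FBS at 37°C and 5% CO2. Following a Dual-Glo luciferase readout, the firefly/Renilla ratio served as the Wnt activity measure and raw Renilla as the cell health measure, both median-centred on each plate. Each value is the mean of four biological replicates.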
Structure (SMILES),Wnt reporter firefly/Renilla luciferase ratio (concentration: 0.1 uM),Wnt reporter firefly/Renilla luciferase ratio (concentration: 1 uM),Wnt reporter firefly/Renilla luciferase ratio (concentration: 10 uM),Wnt reporter firefly/Renilla luciferase ratio (concentration: 100 uM),Wnt reporter firefly/Renilla luciferase ratio (concentration: 0.01 uM)
Nc1ncn([C@@H]2O[C@H](CO)[C@@H](O)[C@H]2O)c(=O)n1 [5-azacytidine],1.52,1.36,0.213,2.42,1.01
CCCN(CCC)c1c([N+](=O)[O-])cc(C(F)(F)F)c(N)c1[N+](=O)[O-] [Prodiamine],1.47,1.2,1.2,1.29,1.16
OCC1OC(n2cnc3c(NC4CCCC4)ncnc32)C(O)C1O (stereo not drawn) [N6-Cyclopentyl adenosine],1.15,1.06,1.05,1.18,1.31
"O=C(O)c1cccc(C(=O)O)c1 [1,3-Benzenedicarboxylic acid]",1.21,1.28,1.24,1.02,
Cc1cn([C@H]2C=C[C@@H](CO)O2)c(=O)[nH]c1=O [Stavudine],1.03,1.04,0.931,1.62,
CS(=O)(=O)O.Cc1cc(CCN2CCN(c3nsc4ccccc34)CC2)cc2c1NC(=O)CC2(C)C,0.776,0.735,0.407,,
c1ccc2cc3ccccc3cc2c1 [Anthracene],0.982,0.92,0.951,2.12,
CC(=O)[C@@]1(O)CC[C@H]2[C@@H]3CCC4=CC(=O)CC[C@]4(C)[C@H]3CC[C@@]21C [17alpha-Hydroxyprogesterone],1.06,1.02,1.03,0.475,
CC[C@H](C)[C@@H](C(=O)O)n1sc2ccccc2c1=O,0.996,0.949,0.684,0.568,
Nc1ccc2c(c1)C(=O)c1ccccc1C2=O [2-Aminoanthraquinone],1.06,1.2,1.28,1.58,
CN1C(=O)N(c2ccccc2Br)Cc2cnc(Nc3ccc4c(c3)OCC(CO)O4)nc21 (stereo not drawn),0.694,0.73,1.19,,
CC(C)=CCC/C(C)=C/CO [Geraniol],1.1,1.26,1.15,1.75,
c1ccc(C(O[C@@H]2CCCN(CCc3ccc4c(c3)OCO4)C2)c2ccccc2)cc1 [Zamifenacin],1.15,1.05,0.996,1.13,
O=C(CCCN1CCC(O)(c2ccc(Cl)cc2)CC1)c1ccc(F)cc1 [Haloperidol],1.01,0.984,0.916,0.572,
CC(C)CCCCCCOC(=O)c1ccc(C(=O)OCCCCCCC(C)C)c(C(=O)OCCCCCCC(C)C)c1 [Triisononyl trimellitate],1.08,0.919,1.18,1.34,
Cc1[nH]nc2c1N=C(c1ccccc1Cl)c1cc([N+](=O)[O-])ccc1N2,1.21,1.72,104,89.3,
CN(C)C(=O)NC1(c2ccccc2)CCN(CCC[C@@]2(c3ccc(Cl)c(Cl)c3)CCCN(C(=O)c3ccccc3)C2)CC1,1.08,0.903,0.985,,
"Oc1ccc(C(c2ccc(O)cc2)C(Cl)(Cl)Cl)cc1 [2,2-Bis(4-hydroxyphenyl)-1,1,1-trichloroethane]",1.3,0.957,0.541,,1.02
O=C(N[C@@H](c1ccccc1)[C@@H]1CCCCN1)c1cccc(C(F)(F)F)c1Cl,0.912,1.24,0.921,,

Structure (SMILES),Wnt reporter firefly/Renilla luciferase ratio (concentration: 0.1 uM),Wnt reporter firefly/Renilla luciferase ratio (concentration: 1 uM),Wnt reporter firefly/Renilla luciferase ratio (concentration: 10 uM),Wnt reporter firefly/Renilla luciferase ratio (concentration: 100 uM),Wnt reporter firefly/Renilla luciferase ratio (concentration: 0.01 uM)
CCC(C)N(C)C(=O)c1cc2ccccc2c(-c2ccccc2Cl)n1 (stereo not drawn),0.925,1.31,1.03,0.292,
O=C(O)c1cn(C2CC2)c2cc(N3CCNCC3)c(F)cc2c1=O [Ciprofloxacin],0.853,1.01,0.882,1.74,0.979
C[C@@H](Oc1ccc(CNC(=O)c2cccnc2Oc2ccc3c(c2)OCO3)c(F)c1)C(=O)O,1.14,1.12,1.13,1.33,
Cc1cc(F)ccc1-c1cc(N2CC[C@@H](O)[C@H]2CO)ncc1N(C)C(=O)C(C)(C)c1cc(C(F)(F)F)cc(C(F)(F)F)c1,1.27,1.05,1.16,0.311,
CC(=O)OC1C(=O)C2(C)C(O)CC3OCC3(OC(C)=O)C2C(OC(=O)c2ccccc2)C2(O)CC(OC(=O)C(O)C(NC(=O)c3ccccc3)c3ccccc3)C(C)=C1C2(C)C (stereo not drawn) [Taxol],0.822,0.575,0.409,1.98,1.29
O=C(NS(=O)(=O)/C=C/c1cccs1)c1ccc(F)cc1Br,1.13,1.12,0.456,0.251,
CCCCCC(=O)O [Hexanoic acid],1.02,0.926,1.05,1.27,
"CC(C)(C)c1cc(O)c(C(C)(C)C)cc1O [2,5-Di-tert-butylbenzene-1,4-diol]",1.14,0.988,1.13,,
"CC(C)(C)c1cccc(C(C)(C)C)c1O [2,6-Di-tert-butylphenol]",1.12,1.01,1.3,1.72,
CCCc1ccccc1 [Propylbenzene],0.987,0.856,0.88,1.43,
OC[C@H]1O[C@@H]2O[C@H]3[C@H](O)[C@@H](O)[C@@H](O[C@H]4[C@H](O)[C@@H](O)[C@@H](O[C@H]5[C@H](O)[C@@H](O)[C@@H](O[C@H]6[C@H](O)[C@@H](O)[C@@H](O[C@H]7[C@H](O)[C@@H](O)[C@@H](O[C@H]1[C@H](O)[C@H]2O)O[C@@H]7CO)O[C@@H]6CO)O[C@@H]5CO)O[C@@H]4CO)O[C@@H]3CO [alpha-Cyclodextrin],1.02,1.09,0.976,0.971,
CCCCCCCC[Si](OCC)(OCC)OCC [Triethoxyoctylsilane],1.15,0.902,1.05,1.38,
C#C[C@]1(O)CC[C@H]2[C@@H]3CCc4cc(O)ccc4[C@H]3CC[C@@]21C [17alpha-Ethinylestradiol],1.06,0.888,1.12,0.42,
CCCCOC(=O)CCCCC(=O)OCCCC [Dibutyl hexanedioate],0.981,0.969,1,1.08,
C=C(C)C(N)=O [Methacrylamide],1.22,1.04,1.05,1.25,
"CC1(C)C(=O)NC(=O)N1CO [1-(Hydroxymethyl)-5,5-dimethylhydantoin]",1.14,0.992,1.12,1.59,
CCCCCCC(=O)OCC [Ethyl heptanoate],1.14,1.05,1.47,1.14,
CC(C)(O)c1ccc(CNC(=O)c2cccnc2Oc2ccc(F)cc2)cc1,0.96,1.05,1.22,0.695,
CCN(Cc1cccc(S(=O)(=O)[O-])c1)c1ccc(C(=C2C=CC(=[N+](CC)Cc3cccc(S(=O)(=O)[O-])c3)C=C2)c2ccccc2S(=O)(=O)[O-])cc1.[Na+].[Na+],0.943,1.04,0.706,0.433,

Structure (SMILES),Wnt reporter firefly/Renilla luciferase ratio (concentration: 0.1 uM),Wnt reporter firefly/Renilla luciferase ratio (concentration: 1 uM),Wnt reporter firefly/Renilla luciferase ratio (concentration: 10 uM),Wnt reporter firefly/Renilla luciferase ratio (concentration: 100 uM),Wnt reporter firefly/Renilla luciferase ratio (concentration: 0.01 uM)
CO[C@H]1/C=C/O[C@@]2(C)Oc3c(C)c(O)c4c(O)c(c(/C=N/N5CCN(C)CC5)c(O)c4c3C2=O)NC(=O)/C(C)=C\C=C\[C@H](C)[C@H](O)[C@@H](C)[C@@H](O)[C@@H](C)[C@H](OC(C)=O)[C@@H]1C [Rifampicin],1.29,1.07,1.27,0.362,
CC(=O)Oc1ccccc1C(=O)O [Aspirin],1.2,1.04,1.15,0.812,
CCCCCCCCCCCC[N+](C)(C)C.[Cl-] [Dodecyltrimethylammonium chloride],1.41,1.1,0.377,,
CN1CCC(c2c(O)cc(O)c3c(=O)cc(-c4ccccc4Cl)oc23)C(O)C1 (stereo not drawn) [Flavopiridol],2,,,,1.17
COc1ccc2sc(C(=O)Nc3nnn[n-]3)c(OC(C)C)c2c1.[Na+],1.08,1.08,1.35,,
CCCCCCCCOc1ccc(C(=O)c2ccccc2)c(O)c1 [Octabenzone],1.12,1.08,0.916,1.2,
O=C(O)c1cccnc1 [Nicotinic acid],1.02,1.17,0.874,1.27,
CC(=O)OCCC(C)C [3-Methylbutyl acetate],1.41,0.938,1.03,1.09,
CCCOC(=O)c1ccc(O)cc1 [Propylparaben],1.46,1.02,0.949,0.169,
O=C(O)[C@H](O)[C@@H](O)C(=O)O [L-Tartaric acid],1.14,1.29,0.958,1.46,
Cc1cn([C@H]2C[C@H](N=[N+]=[N-])[C@@H](CO)O2)c(=O)[nH]c1=O [3'-Azido-3'-deoxythymidine],1.15,1.04,1.15,1.07,
CCNc1cccc(C)c1 [N-Ethyl-3-methylaniline],0.98,1.05,1.05,1.54,
O=C(O)c1ccccc1C(=O)OCc1ccccc1 [Monobenzyl phthalate],1.1,0.986,1.31,1.16,
Cl.Nc1ccn([C@@H]2O[C@H](CO)[C@@H](O)[C@@H]2O)c(=O)n1 [Cytarabine hydrochloride],1.1,0.941,0.171,0.125,
"CC(C)=CCCC(C)=CC=O [3,7-Dimethyl-2,6-octadienal]",1.11,1.26,1.03,1.09,
CC[C@H](NC(=O)c1cc(F)ccc1[N-]S(=O)(=O)c1cccc2cccnc12)c1ccccc1.[Na+],1.22,1.08,1.18,0.234,
Cl.Clc1cc(Cl)c2c(c1)N=C1CCCCCN1C2,0.996,1.26,1.13,0.303,
Nc1nc2nc[nH]c2c(=S)[nH]1 [6-Thioguanine],1.31,1.03,,,
CC(C(C)N1CC(=O)NC(=O)C1)N1CC(=O)NC(=O)C1 (stereo not drawn),1.88,1.23,1.33,1.53,1.31
